Assay results from ChEMBL document CHEMBL4513135, “CO-ADD screening of IQOG CSIS (Spain) compounds”.
Results with a measured potency or affinity are listed apart.

Tested on: Staphylococcus aureus
Details: Concentration 32 ug.mL-1; ASSAY_TEST Inhibition of Bacterial Growth; detection method Absorption (OD600); MEDIA CAMHB; plate type 384well; NBS; CORNING #3640; time 18 hr

Row | SMILES | Inhibition [%]
1 | NC(=O)c1cc2cc(OCc3ccccc3)ccc2[nH]1 | 21.34
2 | C#CCNc1nc(NC2CCN(Cc3ccccc3)CC2)c(C#N)c(-c2ccccc2)c1C#N | -5.25
3 | O=C(NCc1ccccc1)c1cc2ccccc2[nH]1 | 5.56
4 | O=C(N/N=C/c1cccc(Cl)c1)c1cc2ccccc2[nH]1 | -16.68

Tested on: Escherichia coli
Details: Concentration 32 ug.mL-1; ASSAY_TEST Inhibition of Bacterial Growth; detection method Absorption (OD600); MEDIA CAMHB; plate type 384well; NBS; CORNING #3640; time 18 hr

Row | SMILES | Inhibition [%]
5 | COc1ccc(C=C2N=C(c3ccccc3)SC2=O)cc1 | 7.03
6 | Cl.NNN1CCc2ccccc21 | 10.83
7 | NNC(=O)Cc1c[nH]c2ccccc12 | 13.76
8 | CN(C)c1nc(Cl)c(C#N)c(-c2ccccc2)c1C#N | -6.44
9 | Cc1ccc(/C=N/NC(=O)c2c[nH]c3ccccc23)cc1 | 7.51
10 | COc1ccc2c(c1)cc(CN(C)Cc1cn(Cc3ccccc3)nn1)n2C | -32.11
11 | COC(=O)C(=Cc1ccc([N+](=O)[O-])cc1)NC(=O)c1ccccc1 | 6.65
12 | C#CCNC.O=C(O)C(=O)O | 23.06
13 | C#CCN(C)Cc1cc2cc(OCCCC3CCN(C(=O)OC(C)(C)C)CC3)ccc2n1C | 14.28
14 | Nc1c2c(nc3c1C(c1ccc(Cl)c(Cl)c1)c1ccc4ccccc4c1O3)CCCC2 (centres undefined) | -11.77
15 | O[C@H]1CC[C@H](NCc2ccccc2)CC1 | -7.34
16 | CCOC(=O)c1c(C)nc(N)c(C#N)c1-c1cccs1 | -18.22
17 | CCOC(=O)C1=C(C)OC(N)=C(C#N)C1c1ccc(OC)c(OC)c1 (centres undefined) | -10.4
18 | CN(C)c1nc(N)c(C#N)cc1C#N | 5.07
19 | COc1ccc(C2C(C#N)=C(N)Oc3[nH]nc(C)c32)cc1 (centres undefined) | 6.91
20 | CC(C)(C)OC(=O)N[C@H]1CC[C@H](O)CC1 | -6.43
21 | Cc1nc2c3cnn(-c4ccccc4)c3nc(C)n2n1 | 10.35
22 | Cn1ccnc1C1c2ccc3cccnc3c2Oc2nc3c(c(N)c21)CCCCC3 (centres undefined) | -10.34
23 | COc1ccc(-c2cc(-c3cc4ccc(OC)cc4nc3Cl)cc(=O)[nH]2)cc1 | -13.67
24 | COc1nc2nc3c(c(N)c2cc1C#N)CCCC3 | -3.63

Row | SMILES | Inhibition [%]
25 | COc1ccc2c(c1)cc(CNc1ccccc1)n2C | -6.35
26 | CC(=O)/C=C/C1CCN(Cc2ccccc2)CC1 | -12.86
27 | N#CC1(Br)C(=NBr)Oc2c(ccc3ccccc23)C1c1ccc([N+](=O)[O-])cc1 (centres undefined) | -19.6
28 | CCOC(=O)c1c(C)[nH]c(=O)c(C#N)c1-c1ccccc1 | -18.87
29 | COc1ccc2c(c1)cc(CN)n2C | 5.66
30 | CCOC(=O)/C(C#N)=C\c1ccc(C)cc1 | 15.07
31 | CSC1=NC(=Cc2cn(C(c3ccccc3)(c3ccccc3)c3ccccc3)c3ccccc23)C(=O)N1C | 9.28
32 | O=C(NNCc1ccco1)c1cc2ccccc2[nH]1 | -6.94
33 | C#CCN(C)c1cc(C)nc(C)n1 | -8.55
34 | Cl.Cl.Cn1c(CNc2ccccc2)cc2cc(OCCCC3CCN(Cc4ccccc4)CC3)ccc21 | -8.49
35 | Cc1ccc2nc(Cl)c(/C=N/OCc3ccccc3)cc2c1 | 20.1
36 | N#CC1(Br)C(=NBr)Oc2ccc3ccccc3c2C1c1ccccc1[N+](=O)[O-] (centres undefined) | -25.63
37 | COc1ccc2c(c1)cc(/C=C/[N+](=O)[O-])n2C | 1.2
38 | CCOC(=O)/C(C#N)=C\c1ccc(Cl)cc1 | 11.69
39 | CCOC(=O)C1=C(C)OC(N)=C(C#N)C1c1ccccc1OC (centres undefined) | -9.51
40 | N#CC1=C(Cl)Oc2c(ccc3ccccc23)C1c1ccccc1[N+](=O)[O-] (centres undefined) | -14.23
41 | NC(=O)c1cc2cc(OCc3ccccc3)ccc2[nH]1 | -8.75
42 | C#CCNc1nc(NC2CCN(Cc3ccccc3)CC2)c(C#N)c(-c2ccccc2)c1C#N | -23.87
43 | O=C(NCc1ccccc1)c1cc2ccccc2[nH]1 | 8.05
44 | O=C(N/N=C/c1cccc(Cl)c1)c1cc2ccccc2[nH]1 | -12.27
